Data on 19 compounds can be found in PubChem BioAssay.

Unmarked numbers belong to inactive results. For some assays here: Results with a measured potency or affinity are listed apart. Active and inactive are the calls of the source. Unless noted, no rule for the calls is given here.

The nature of assay [1]: antimalarial activity against Dd2 strain (AID 2302;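 active = growth inhibition above 50% at the single 2 µM test dose, taken to imply half-maximal potency below 2 µM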;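 also: 0% = DMSO untreated growth and 100% = chloroquine plus artemisinin killed control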). The following applies: P. falciparum Dd2 in RBCs, LDH growth readout, 72 h; at 2 µM; stronger effect = higher value.
A short description of assay [2]: human hepatoma cell viability loss – ATP luminescence, cytotoxicity control for P. falciparum antimalarial project, primary screen (AID 2303;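 active = inhibition above 50%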;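 also: 0% = DMSO wells and 100% = digitonin-killed cells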). The following applies: HepG2 viability, 24-48 h, at 10 µM, stronger effect = higher value.
Assay [3] deals with L-lactate dehydrogenase (Plasmodium falciparum (isolate CDC / Honduras)) (UniProt Q27743). Put plainly: PfLDH activity inhibition – cell lysate, 3D7 strain, counter-screen for P. falciparum growth inhibition project (AID 2304).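 Also: 0% = vehicle and 100% = reference inhibitor.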 The following applies: P. falciparum 3D7 crude extract, LDH APAD/NBT absorbance; at 2 µM; stronger effect = higher value. (The purpose of a counterscreen is to sort out artefacts and off-target activity.)

Assay [4] in a line: inhibition of 3D7 malaria parasite growth – strain 3D7 (AID 2306).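 Also: 0% = DMSO wells and 100% = chloroquine plus artemisinin control wells.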 The following applies: P. falciparum 3D7 erythrocytic growth, LDH absorbance, 72 h; at 2 µM; stronger effect = higher value.
Assay [5] has as its target Calcium-dependent protein kinase 1 (Plasmodium falciparum (isolate 3D7)) (UniProt P62344). Briefly: PfCDPK1 kinase inhibitors, biochemical, TCAMS library (AID 1159585; cut-off not given, nearly all actives have IC50 up to about 0.98 µM;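 also: inhibitors leave more ATP so luminescence rises with inhibition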). The following applies: recombinant PfCDPK1, Kinase-Glo ATP depletion luminescence. A general note: Kinase-Glo measures the ATP left after a reaction by luminescence.
For assay [6], the target named is Plasmodium falciparum protein kinase 6 (PK6, PF3D7_1337100) (UniProt Q8IDW1). Briefly: PfPK6 kinase inhibitors, biochemical, TCAMS library (AID 1159586). The following applies: recombinant PfPK6, Kinase-Glo ATP depletion luminescence.
Assay [7] deals with Protein kinase 7 (PK7), Plasmodium falciparum 3D7 (PF3D7_0213400) (UniProt Q7YTF7). Briefly: inhibition of Plasmodium PK7 catalytic activity – biochemical, TCAMS antimalarial set, Kinase-Glo luminescence (AID 1159587). The following applies: recombinant PfPK7, Kinase-Glo ATP depletion luminescence.
The target in assay [8] is Calcium-dependent protein kinase 4 (Plasmodium falciparum (isolate 3D7)) (UniProt Q8IBS5). Briefly: PfCDPK4 kinase inhibitors, biochemical, TCAMS library (AID 1159588; cut-off not given, nearly all actives have IC50 up to about 0.91 µM). The following applies: recombinant PfCDPK4, Kinase-Glo ATP depletion luminescence.
Sequence of Calcium-dependent protein kinase 4 (Plasmodium falciparum (isolate 3D7)) (Q8IBS5 whole entry, looked up): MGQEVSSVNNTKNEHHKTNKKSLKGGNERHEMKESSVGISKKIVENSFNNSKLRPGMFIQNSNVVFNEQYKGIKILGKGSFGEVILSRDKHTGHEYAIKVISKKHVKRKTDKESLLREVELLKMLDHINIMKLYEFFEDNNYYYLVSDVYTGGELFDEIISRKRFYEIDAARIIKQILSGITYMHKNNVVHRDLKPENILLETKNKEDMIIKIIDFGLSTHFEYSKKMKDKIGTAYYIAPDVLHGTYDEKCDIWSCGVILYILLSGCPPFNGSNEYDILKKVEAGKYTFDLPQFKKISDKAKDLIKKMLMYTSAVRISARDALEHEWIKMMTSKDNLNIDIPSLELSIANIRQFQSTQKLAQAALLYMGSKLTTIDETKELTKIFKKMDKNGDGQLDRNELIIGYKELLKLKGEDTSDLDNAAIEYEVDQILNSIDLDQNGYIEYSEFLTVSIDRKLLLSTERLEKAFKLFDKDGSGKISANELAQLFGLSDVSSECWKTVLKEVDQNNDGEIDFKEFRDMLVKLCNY

Sequence of L-lactate dehydrogenase (Plasmodium falciparum (isolate CDC / Honduras)) (Q27743 whole entry, looked up): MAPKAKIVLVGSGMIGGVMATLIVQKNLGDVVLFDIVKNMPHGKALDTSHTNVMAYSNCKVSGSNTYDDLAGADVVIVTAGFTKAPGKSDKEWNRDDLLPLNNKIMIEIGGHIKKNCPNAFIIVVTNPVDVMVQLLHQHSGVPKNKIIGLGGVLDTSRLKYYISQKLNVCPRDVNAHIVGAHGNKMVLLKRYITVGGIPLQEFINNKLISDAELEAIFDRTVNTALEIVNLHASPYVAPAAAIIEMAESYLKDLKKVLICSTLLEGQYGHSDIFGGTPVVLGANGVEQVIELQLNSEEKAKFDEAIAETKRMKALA
Sequence of Protein kinase 7 (PK7), Plasmodium falciparum 3D7 (PF3D7_0213400) (Q7YTF7 1-343): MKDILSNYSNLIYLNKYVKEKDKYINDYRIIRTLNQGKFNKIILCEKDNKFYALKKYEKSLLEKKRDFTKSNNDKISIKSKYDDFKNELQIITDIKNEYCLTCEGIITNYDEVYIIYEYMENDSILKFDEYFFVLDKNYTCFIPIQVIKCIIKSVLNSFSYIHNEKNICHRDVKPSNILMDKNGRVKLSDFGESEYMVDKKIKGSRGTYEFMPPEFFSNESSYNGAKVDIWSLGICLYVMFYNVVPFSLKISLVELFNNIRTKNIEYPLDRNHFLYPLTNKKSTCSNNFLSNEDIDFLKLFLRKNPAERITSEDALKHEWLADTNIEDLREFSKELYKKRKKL
Sequence of Plasmodium falciparum protein kinase 6 (PK6, PF3D7_1337100) (Q8IDW1 1-305): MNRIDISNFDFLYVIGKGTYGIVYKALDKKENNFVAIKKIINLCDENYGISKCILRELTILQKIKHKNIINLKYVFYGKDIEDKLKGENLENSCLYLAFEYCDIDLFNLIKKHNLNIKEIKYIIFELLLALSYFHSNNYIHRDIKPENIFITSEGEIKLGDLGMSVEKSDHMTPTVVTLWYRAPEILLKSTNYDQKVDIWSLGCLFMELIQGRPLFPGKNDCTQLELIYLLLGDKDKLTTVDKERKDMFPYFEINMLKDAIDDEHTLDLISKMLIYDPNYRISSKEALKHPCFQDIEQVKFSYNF
Sequence of Calcium-dependent protein kinase 1 (Plasmodium falciparum (isolate 3D7)) (P62344 whole entry, looked up): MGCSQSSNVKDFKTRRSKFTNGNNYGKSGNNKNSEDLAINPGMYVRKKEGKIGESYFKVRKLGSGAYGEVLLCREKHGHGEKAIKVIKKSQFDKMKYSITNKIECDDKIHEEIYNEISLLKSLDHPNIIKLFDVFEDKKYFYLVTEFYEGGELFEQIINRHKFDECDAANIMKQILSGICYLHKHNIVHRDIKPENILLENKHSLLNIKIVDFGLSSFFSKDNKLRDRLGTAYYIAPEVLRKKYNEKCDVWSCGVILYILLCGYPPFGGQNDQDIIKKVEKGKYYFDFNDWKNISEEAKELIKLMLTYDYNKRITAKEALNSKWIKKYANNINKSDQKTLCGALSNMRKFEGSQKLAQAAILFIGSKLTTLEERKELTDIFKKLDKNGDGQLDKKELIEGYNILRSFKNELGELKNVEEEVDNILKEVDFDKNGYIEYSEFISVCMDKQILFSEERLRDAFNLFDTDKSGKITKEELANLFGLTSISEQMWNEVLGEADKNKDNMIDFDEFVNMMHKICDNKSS

For the compound `CCCNc1ccc2nccc(CCN3CCC(NCc4ccc5c(c4)NC(=O)CS5)CC3)c2n1`, the values for the growth inhibition in assay [1] and in assay [4] were 17% and 94% (active), respectively. Moreover, the inhibition was -2% in assay [2] and -5% in assay [3]. Also, the result in assay [5], in assay [6], in assay [7] and in assay [8] was inactive.
Turning to `CCn1ccc2c(N3CCCC3=O)cc(C(=O)N[C@@H](Cc3ccccc3)[C@H](O)CNCc3cccc(OC)c3)cc21`, the growth inhibition in assay [1] is 92% (active); in assay [4], 94% (active). The figures for the inhibition in assay [2] and in assay [3] were 4% and -5%, respectively. Besides, the outcome in assay [5], in assay [6], in assay [7] and in assay [8] was inactive.
For `C=C[C@]1(C)C[C@@H](OC(=O)CS[C@H]2CN3CC[C@H]2C3)[C@@]2(C)C3C(=O)CC[C@@]3(CC[C@H]2C)[C@@H](C)[C@@H]1O` (some centres not stated), the growth inhibition in assay [1] is 75% (active); in assay [4], 91% (active). Besides, the inhibition in assay [2] is 18%; in assay [3], 4%. The result in assay [5], in assay [6], in assay [7] and in assay [8] was inactive.
Take `O=C(Cc1cnc[nH]1)Nc1cccc(-c2ccc(-c3nc4ccc(C(F)(F)F)cc4[nH]3)s2)c1`: the values for the growth inhibition in assay [1] and in assay [4] were 99% (active) and 101% (active), respectively. The inhibition is 5% in assay [2] and 3% in assay [3]. Moreover, the outcome in assay [5], in assay [6], in assay [7] and in assay [8] was inactive.
`N#Cc1cncc(-c2nc3c(N4CCC(Cc5ccccc5)CC4)cccc3n2C2CCNC2)c1` (configuration not stated): the growth inhibition in assay [1] is 7%; in assay [4] it was 88% (active). The inhibition in assay [2] is 5%; in assay [3], -1%. In addition, the outcome in assay [5], in assay [6], in assay [7] and in assay [8] was inactive.
Take `Cc1cc2c(cc1C(F)(F)F)N(C(=O)Nc1cc(C(=O)NC3CCN(Cc4ccccc4)C3)cc(C(F)(F)F)c1)CC2` (configuration not stated): the growth inhibition in assay [1] was 97% (active); in assay [4] it was 101% (active). The inhibition in assay [2] was 22%; in assay [3], 0%. In addition, the result in assay [5], in assay [6], in assay [7] and in assay [8] was inactive.
Turning to `O=C(C=Cc1ccc(Cl)c(Cl)c1)NCCCCCN1CCC(CCCNC(=O)c2sc3ccccc3c2Cl)CC1`, the results for the growth inhibition in assay [1] and in assay [4] were 40% and 93% (active), respectively. Besides, the results for the inhibition in assay [2] and in assay [3] were 99% (active) and -5%, respectively. Besides, the outcome in assay [5], in assay [6], in assay [7] and in assay [8] was inactive.
As for `COc1cc(NC(=O)c2c(-c3c(Cl)cccc3Cl)noc2C)c(OC)cc1Cl`, the growth inhibition in assay [1] is 67% (active); in assay [4], 85% (active). The inhibition was 4% in assay [2] and 0% in assay [3]. In addition, the result in assay [5], in assay [6], in assay [7] and in assay [8] was inactive.
As for `COc1cc(CS(C)(=O)=O)ccc1Nc1nccc(-c2c(-c3cccc(NC(=O)c4c(F)cccc4F)c3)nn3ccccc23)n1`, the growth inhibition was 71% (active) in assay [1] and 92% (active) in assay [4]. The inhibition in assay [2] was 46%; in assay [3], 3%. Besides, the outcome in assay [5], in assay [6], in assay [7] and in assay [8] was inactive.
For `CC(C)N1CCN(c2ccc(OCCCCN3CCN(c4cccc(Cl)c4Cl)CC3)c(C(F)(F)F)c2)CC1`, the growth inhibition in assay [1] was 28%; in assay [4] it was 101% (active). In addition, the inhibition is 64% (active) in assay [2] and 4% in assay [3]. Also, the outcome in assay [5], in assay [6], in assay [7] and in assay [8] was inactive.
`CC(CN(C)C)C(=O)Nc1cccc(-c2ccc(-c3nc4ccc(F)cc4[nH]3)cc2)c1` (configuration not stated): the figures for the growth inhibition in assay [1] and in assay [4] were 100% (active) and 101% (active), respectively. The values for the inhibition in assay [2] and in assay [3] were 11% and -1%, respectively. Moreover, the result in assay [5], in assay [6], in assay [7] and in assay [8] was inactive.
In the case of `Cn1ncc2c3c(CCN4CCC(NCc5cc6c(cn5)OCC6)CC4)c(Cl)cnc3ccc21`, the growth inhibition in assay [1] is 0%; in assay [4] it was 94% (active). Also, the inhibition in assay [2] was 4%; in assay [3], 2%. Further, the outcome in assay [5], in assay [6], in assay [7] and in assay [8] was inactive.
For `O=C(Nc1ccc(-c2ccccc2)cc1)Nc1cccc(Cn2ncc(N3CCCNCC3)c(Cl)c2=O)c1`, the growth inhibition in assay [1] was 52% (active); in assay [4], 102% (active). For the same compound, the inhibition in assay [2] was 14%; in assay [3], -1%. Besides, the outcome in assay [5], in assay [6], in assay [7] and in assay [8] was inactive.
For `CN1CCN(Cc2cc(NC(=O)c3ccc(-c4ccc(Cl)cc4Cl)cc3)ccc2-c2ccccc2)CC1`, the figures for the growth inhibition in assay [1] and in assay [4] were 21% and 95% (active), respectively. The inhibition in assay [2] was 52% (active); in assay [3], 3%. The outcome in assay [5], in assay [6], in assay [7] and in assay [8] was inactive.
Turning to `Clc1ccc(Nc2nc(-c3ccccn3)cs2)nc1`, the values for the growth inhibition in assay [1] and in assay [4] were 90% (active) and 95% (active), respectively. Also, the inhibition in assay [2] is 36%; in assay [3] it was -1%. Besides, the result in assay [5], in assay [6], in assay [7] and in assay [8] was inactive.
For `Brc1cc2c(cc1C=NNc1nc(Nc3ccccc3)nc(Nc3ccccc3)n1)OCO2`, the growth inhibition in assay [1] is 32%; in assay [4], 100% (active). The inhibition was -7% in assay [2] and 1% in assay [3]. The result in assay [5], in assay [6], in assay [7] and in assay [8] was inactive.
As to `Cc1cc(=O)c2cc(Oc3cccc(OC(F)(F)F)c3)ccc2[nH]1`, the growth inhibition is 80% (active) in assay [1] and 90% (active) in assay [4]. Moreover, the inhibition in assay [2] is 9%; in assay [3] it was 2%. For the same compound, the outcome in assay [5], in assay [6], in assay [7] and in assay [8] was inactive.
`c1ccc2oc(-c3cc4ccncc4cc3OC3CCNCC3)cc2c1`: the values for the growth inhibition in assay [1] and in assay [4] were 96% (active) and 100% (active), respectively. The inhibition is 11% in assay [2] and -3% in assay [3]. In addition, the outcome in assay [5], in assay [6], in assay [7] and in assay [8] was inactive.
For the compound `CC(=O)N1N=C(c2ccc(F)cc2)Sc2c1nc(-c1ccccc1)n2C(C)=O`, the growth inhibition in assay [1] was 67% (active); in assay [4], 99% (active). Further, the inhibition in assay [2] was -11%; in assay [3], -1%. For the same compound, the outcome in assay [5], in assay [6], in assay [7] and in assay [8] was inactive.

For orientation: inhibition means the change of the read-out against control, counted positive when it falls.
